# Activity calls are given as the source filed them.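 How the source made its calls: active means high combined rank on largest and smallest cell-count-weighted shift across three tests, rank score above 45, floors 50 and 25 (some results past the limit were not filed as active); inactive means the rest.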
# Assay: LNCaP granularity increase inducers, single-point recheck – cell-based, side scatter shift, flow cytometry, confirmation (AID 1069);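 further: LNCaP human prostate cancer cells in low-serum medium with charcoal-stripped FBS; percent of cells with raised granularity gated so DMSO controls show 10%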
# Conditions: LNCaP differentiation, 4 d, stronger effect = higher value
Compound,side scatter shift (at 100 µM),"side scatter shift (side scatter shift, at 10 µM)"
Cc1ccccc1-c1nc(CN2CCC(C(=O)O)CC2)c(C)o1,3.7% (inactive),1.25%
CCN1CCCC1CNC(=O)c1cc2c(-c3cccc(OC)c3)nn(C)c2s1 (configuration not stated),40% (inactive),12.8%
Cc1ccccc1-c1nc(CN2CCC(C(=O)NCCCN3CCOCC3)CC2)c(C)o1,78.9% (active),13.4%
COc1ccc(C)cc1NC(=O)CCC(=O)Nc1ccc2nc(N3CCN(C)CC3)cc(C)c2c1,10.5% (inactive),13.4%
O=S1(=O)C=C(Sc2nc3ccccc3s2)c2ccccc21,7.7% (inactive),17.9%
CCOc1ccc(NC(=O)COc2nsnc2N2CCCCC2)cc1,8.7% (inactive),6.35%
Cn1c(=O)cc(OCC(=O)NCCCN2CCN(c3cccc(Cl)c3)CC2)c2ccccc21,20% (inactive),8.2%
COc1ccc(-c2noc(CCC(=O)NCCCN3CCC(C)CC3)n2)cc1,23.8% (inactive),4.9%
Cc1ccccc1-c1nc(CN2CCC(C(=O)NCCC3=CCCCC3)CC2)c(C)o1,9.1% (inactive),24.8%
Cc1oc(-c2ccccc2F)nc1CN1CCC(C(=O)NCc2ccco2)CC1,23.3% (inactive),3%
COc1ccc(-n2c3c(cc(C(=O)N4CCC(C)CC4)c2=O)C(=O)CC(C)(C)C3)cc1,20% (inactive),1.8%
CCc1ccc(-c2nc(CN3CCCC(C(=O)O)C3)c(C)o2)cc1 (configuration not stated),12.4% (inactive),9%
CCc1cc(C)cc(OCCNC(=O)c2ncn[nH]2)c1,3.5% (inactive),0%
CCOC(=O)N1CCN(C(=O)C2CCN(Cc3nc(-c4ccccc4C)oc3C)CC2)CC1,30.6% (inactive),5.15%
COCCn1c(=O)[nH]c2cc(C(=O)NCCCN3CCN(c4ccc(F)cc4)CC3)ccc2c1=O,37.9% (inactive),6.5%
Cc1cccc(-c2nc(CN3CCCC(C(=O)NC4CCCCC4)C3)c(C)o2)c1 (configuration not stated),21.4% (inactive),7.35%
Cn1c(C(=O)NCCC2=CCCCC2)cc2c(=O)n3ccccc3nc21,11.5% (inactive),5.75%
COc1ccc(S(=O)(=O)CCC(=O)O)cc1,16.3% (inactive),7.3%

Compound,side scatter shift (at 100 µM),"side scatter shift (side scatter shift, at 10 µM)"
CN(CC(=O)Nc1ccc2c(c1)OCCO2)S(=O)(=O)c1cccc2cccnc12,16.8% (inactive),3.95%
COc1ccc(-c2noc(CCC(=O)NCCCN3CCC(Cc4ccccc4)CC3)n2)cc1,21.7% (inactive),28.6%
O=C(CCn1c(=O)oc2ccccc21)NCCCN1CCN(c2ccc(F)cc2)CC1,25.4% (inactive),4.25%
Cc1ccccc1-c1nc(CN2CCC(C(=O)NCc3ccco3)CC2)c(C)o1,41.1% (inactive),3.2%
Cc1onc(-c2ccccc2Cl)c1C(=O)N(C)C1CCCCC1,16% (inactive),5.1%
COc1cccc(-c2cc(C(=O)N3CCN(C(c4ccccc4)c4ccccc4)CC3)no2)c1,9.8% (inactive),2.7%
COc1ccc2nc(NC(=O)C(NS(=O)(=O)c3cccs3)C(C)C)sc2c1 (configuration not stated),35.8% (inactive),3.1%
CCOC(=O)c1c(C)n(C)c2ccc(OCC(O)CNC(CC)CO)cc12 (configuration not stated),58.6% (active),3.3%
O=C(NCCCN1CCN(c2cccc(Cl)c2)CC1)C1CCC(=O)N1Cc1ccccc1Cl (configuration not stated),33.3% (inactive),11.4%
C=CCn1c(=N)n(CC(O)COc2ccccc2OC)c2ccccc21 (configuration not stated),13.8% (inactive),2.35%
COc1ccc(CCN2CCC(Nc3nc4ccccc4n3Cc3ccc(F)cc3)CC2)cc1,0% (active),35.3%
COCCCN(C(=O)Nc1ccccc1)C(C)c1ccncc1 (configuration not stated),9.2% (inactive),2.8%
O=C(CN1CCN(Cc2ccc3c(c2)OCO3)CC1)N1CCc2[nH]c3ccc(F)cc3c2C1,20.8% (inactive),7.3%
CCOC(=O)N1CCN(S(=O)(=O)c2ccc(C(=O)Nc3nc4ccccc4s3)cc2)CC1,11.7% (inactive),5.15%
CCN(CC)CC(=O)Nc1ccc(-c2nc3cc(NC(=O)CN(CC)CC)ccc3o2)cc1,0% (active),42%
CN1CCN(CC(=O)Nc2ccc(Cl)cc2Cl)CC1,23.1% (inactive),6.1%
Cc1ccc2[nH]c(=O)c3cc(C(=O)N(C)Cc4ccco4)sc3c2c1,4.2% (inactive),11.1%
Cn1nc(-c2ccc(Cl)cc2)c2cc(C(=O)NCCN3CCOCC3)sc21,30% (inactive),5.2%

# — PubChem BioAssay AID1069 (NMMLSC, 2008)
